# Screens: PubChem, National Center for Advancing Translational Sciences (NCATS)
# HT1080 IDH1KD tx: HT-1080 IDH1 knockdown cell toxicity (counter line); HT-1080 IDH1 knockdown viability, ATP luminescence, 48 h; AID 686971; Potency, µM (top dose mostly 46.1 µM), actives largely listed as cytotoxic; 360,000 tested, 2% active
#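 Assay cells: HT-1080 with IDH1 knockdown, 750 per well, RPMI/5% FBS. Exposure: 48 h at 37 °C following 2 h pre-incubation. Read: CellTiter-Glo luminescence; fitted concentration-response, curve class assigned.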
# KB-3-1 cytotox: kills parental KB-3-1 adenocarcinoma cells. KB-3-1 viability, CellTiter-Glo ATP luminescence, 72 h. Potency, µM (top dose mostly 46.1 µM), hits mostly cytotoxic. 400,000 tested, 1.4% active. AID 1347075; further: nearly all actives have a fitted effect of over 60% in size
#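 Viability of parental KB-3-1 cells, measured by CellTiter-Glo luminescence, followed a 72 h incubation at 37 °C with pinned compounds in phenol-red-free DMEM containing 10% FBS.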
# KB-V1 cytotox: kills drug-selected multidrug resistant KB-V1 cells; AID 1347076; KB-V1 MDR cells viability, CellTiter-Glo, 72 h; 400,000 tested, 3.4% active; Potency, µM (series often up to 46.1 µM), actives largely listed as cytotoxic; further: nearly all actives have a fitted effect of over 60% in size
#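 Drug-selected KB-V1 cells, grown in DMEM lacking phenol red with 10% FBS, receive compound titrations; after three days at 37 degrees C, surviving cell ATP is quantified by CellTiter-Glo luminescence and responses normalized and curve-fitted.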
# HT1080NT lethal: kills 2HG-producing HT-1080-NT fibrosarcoma cells | HT-1080-NT fibrosarcoma viability, CellTiter-Glo ATP luminescence, 48 h | Potency, µM (top dose mostly 46.1 µM), actives largely listed as cytotoxic | 360,000 tested, 1.6% active | AID 686970;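 further: NT is the 2HG producing partner of a matched IDH1 knockdown line; nearly all actives have a fitted effect of over 55% in size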
#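 Viability of the 2HG-overproducing fibrosarcoma line after 48 hours of compound exposure at 37 degrees C was determined by luminescence with CellTiter-Glo, and concentration-effect curves were then fitted and categorized.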
# A number is an active result; 0 = inactive; ? = inconclusive; - = not tested or not shown. Compounds with a hit are over-represented: about 5.7% of the library has one in this group of screens. The call rests on the fitted dose curve; in most records, active means well fitted curve in the direction sought with a large enough effect; inconclusive means small, poorly fitted or top-dose-only effect, or another doubt; inactive means no such curve, though single readings can be large; an effect the other way counts as inactive or inconclusive.
SMILES,HT1080 IDH1KD tx,KB-3-1 cytotox,KB-V1 cytotox,HT1080NT lethal
COc1cc(S(=O)(=O)Nc2c(C)cc(C)cc2C)ccc1Cl,0,0,18µM,0
O=C(c1cc2nc(-c3ccc(F)cc3)cc(C(F)(F)F)n2n1)N1CCCCC1c1cccnc1 (stereo unspecified),18µM,3.3µM,?,?
Cn1c(=O)n(-c2ccc3c(c2)OCO3)c2nc(-c3ccccc3)nc(C(N)=O)c21,-,0,0,-
Cc1ccc(NC(=O)COC(=O)c2ccccc2OCC(=O)Nc2ccc(Br)cc2)c(Br)c1,0,-,-,0
CCOC(=O)c1cc(-c2ccc(OC)c(S(=O)(=O)NC3CCCCC3)c2)on1,-,0,0,-
CCn1c(SCc2ccccc2Cl)nc(=O)c2c(C(=O)OC)cc(C3CC3)nc21,-,0,0,-
CC(C)Cc1ccc(S(=O)(=O)Nc2cc3c(cc2N2CCOCC2)n(C)c(=O)c(=O)n3C)cc1,-,0,0,-
Cc1ccc(-c2c[n+](Cc3cccc(Cl)c3)c3n2CCC3)cc1,?,8.2µM,0,?
Cc1ccc2occ(CC(=O)N(Cc3ccccc3Cl)C3CCS(=O)(=O)C3)c2c1 (stereo unspecified),-,0,0,-
Cc1cc(C(=O)NC2CC(C)(C)Cc3c2cnn3-c2ccccc2)n(C)n1 (stereo unspecified),0,-,-,0
COc1ccc(S(=O)(=O)Nc2ccccc2-c2nnn(CC(=O)Nc3ccccc3OC)n2)cc1,0,0,0,0
Nc1ccc(-c2cnc(-c3ccc(N)cc3)nc2)cc1,?,0,0,0
O=c1[nH]c2cc([N+](=O)[O-])cc(Cl)c2c2ccccc12,0,0,12µM,0
O=C(Nc1nc(-c2cccs2)c(-c2cccs2)s1)C1CCCC1,0,?,20.6µM,0
O=C(Nc1ccc(F)c(Cl)c1)C1CCN(S(=O)(=O)c2ccc3[nH]c(=O)ccc3c2)CC1,-,0,?,-
CCc1nnc(NC(=O)c2ccc(N(C)S(=O)(=O)c3ccccc3)cc2)s1,0,0,6.5µM,0
CCCCOc1ccc(CNC(=O)c2ccc(-c3nc(CN4CCc5ccccc54)c(C)o3)cc2)cc1,-,18.4µM,?,-
COCCNc1nc(NCCOc2ccccc2)c2sc(-c3ccccc3)cc2n1,23µM,0,?,15µM
O=C(Cn1cc(S(=O)(=O)Cc2ccc(F)cc2)c2ccccc21)NCc1ccccc1Cl,-,0,0,-
Cn1c(=O)[nH]c(=O)c2c1nc(N1CCCCC1)n2CCSc1nc2ccccc2o1,0,0,0,0
Cc1cc(C)cc(N2CCn3c2nc2c3c(=O)n(CCc3ccccc3)c(=O)n2C)c1,-,0,0,-
Cc1ccc(C(C)C)c(OCc2nn(CC(=O)c3ccc(OC(F)F)cc3)c3[n+]2CCCCC3)c1,18.4µM,?,0,14.6µM
CCN(CC)S(=O)(=O)c1cccc(C(=O)OCC(=O)C23CC4CC(CC(C4)C2)C3)c1,0,?,14.6µM,0
CCOC(=O)c1ccccc1NC(=O)CCc1c(C)nc2ncnn2c1C,-,0,0,-
COc1ccc(NC(=O)C2CCCN(C(=O)c3cnn(-c4ccccc4)c3-n3cccc3)C2)cc1 (stereo unspecified),-,0,0,-
SMILES,HT1080 IDH1KD tx,KB-3-1 cytotox,KB-V1 cytotox,HT1080NT lethal
Cc1ccc(NC(=O)CSc2nnc3scc(-c4ccccc4)n23)cc1,-,0,0,-
C/C=C/Cn1c(SCc2ccccc2)nc2c1c(=O)[nH]c(=O)n2C,0,0,2.91µM,0
OC(c1ccccc1)c1ccncc1 (stereo unspecified),0,0,0,0
Cc1ccccc1Cn1cc(S(=O)(=O)CC(=O)Nc2nccs2)c2ccccc21,0,?,16µM,?
CCOc1ccccc1CNC(=O)c1ccc(Sc2ccc(Cl)cc2)c(NC(C)=O)c1,0,0,18.4µM,0
Cc1nc2nc(-c3ccc(Cl)cc3Cl)nn2c(C)c1CCC(=O)Nc1ccc(F)cc1,-,0,0,-
Cc1ccnc(NC(=O)N2CCN(c3cccc(C(F)(F)F)c3)CC2)c1,-,0,?,-
COc1ccc(OC)c(-c2nnc3n2N=C(c2ccc(OC)c(OC4CCOC4)c2)CS3)c1 (stereo unspecified),-,0.12µM,?,-
O=C1CCc2cc(S(=O)(=O)Nc3ccc4ncccc4c3)ccc2N1,-,0,0,-
Cc1ccc(-n2nnnc2C(Cl)(Cl)c2nnnn2-c2ccc(C)cc2)cc1,5.62µM,0,?,?
Cn1ncc2c(Nc3ccc(-c4ccccc4)cc3)ncnc21,?,0,0,11µM
Cc1nc2ncnn2c(C)c1CCC(=O)NCc1ccccc1Cl,-,0,?,-
CCCCCN=Cc1c(C)[nH]n(-c2nc3ccccc3s2)c1=O,5.01µM,2.59µM,2.31µM,11.2µM
CCCCN1CC(c2nc3ccccc3n2CCCCOc2cc(C)ccc2C)CC1=O (stereo unspecified),-,0,0,-
CC1(C)NC(=O)N(CCCCOc2ccc(Cl)cc2C=O)C1=O,?,0,0,23.1µM
Cc1cc(Nc2cc(Cl)nc(Sc3ccc(NC(=O)C4CC4)cc3)n2)n[nH]1,-,1.6µM,0,-
Cc1ccc(S(=O)(=O)Cc2sc3ccccc3[n+]2C)cc1,0,0,21µM,0
O=S(=O)(c1ccc(F)cc1)N1CCN(CC(O)COCc2ccccc2)CC1 (stereo unspecified),0,0,21µM,0
COc1ccc(CNc2nc(SCC(=O)NCc3ccco3)nc3ccccc23)cc1,?,0,6.5µM,0
O=S(=O)(CC(CN1CCCC1)N1CCCC1)c1ccc2ccccc2c1 (stereo unspecified),23µM,12µM,?,16µM
COc1ccc(OC)c(Nc2nc(NCCO)c3ccccc3n2)c1,?,0,0,0
Cc1ccc(C(=O)Cn2c(C(=O)/C=C/c3ccccc3)nc3ccccc32)cc1,?,?,13µM,?
CCCN1CCN(CCCNC(=O)c2cnn(-c3ccc(F)cc3)c2-n2cccc2)CC1,-,0,0,-
Oc1ccc(Nc2nc3ccccc3nc2Nc2ccc(O)cc2)cc1,11.6µM,0,?,23.1µM
COc1cc(-c2cc(NC=O)c3ncc(-c4ccccc4)n3c2)cc(OC)c1OC,?,0,?,?
SMILES,HT1080 IDH1KD tx,KB-3-1 cytotox,KB-V1 cytotox,HT1080NT lethal
Cc1ccc2cccc(NC(=O)c3ccc(-c4cc(Cl)ccc4Cl)o3)c2n1,-,0,0,-
O=C(NC1CCCCCCC1)C1CCN(c2nc3ccccc3o2)CC1,0,18µM,2.3µM,?
CCOc1ccc(NC(=O)c2ccc(-c3nc(COc4ccccc4)c(C)o3)cc2)cc1,-,0,0,-
CCCCn1cnc2cc(NCc3cccc(OC)c3O)ccc21,0,0,0,0
Cc1cc(C(c2nnnn2Cc2ccccc2)N2CCOCC2)c(C)n1-c1ccc2c(c1)OCO2 (stereo unspecified),10µM,0,0,?
O=C(CSc1n[nH]c(-c2ccccc2)n1)N1CCN(c2ccccc2F)CC1,-,0,0,-
Cc1ccc(C(O)(C(=O)NNc2ccccn2)c2ccc(C)cc2)cc1,0,0,0,0
COc1ccc(-n2c(=O)c3c4c(sc3n(C)c2=O)CN(C(C)=O)CC4)cc1,-,0,0,-
